# An excerpt weighted towards active compounds, which were near 1.5% of everything screened.
# PolyA inhibitor = polyadenylation inhibitors in yeast reporter cells, primary screen, luminescence, S. cerevisiae; 0.02% of 300,000 active; S. cerevisiae SKY197-pL101 polyadenylation reporter, beta-gal luminescence; efflux-impaired pdr1/pdr3 knockout yeast; score 100 = 6 SD above DMSO; activity score, % at 12 µM; AID 1875, 2009;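 active = lowest replicate activity score at least 50, where 100 means six control SD above control mean; inconclusive = lowest score under 50 but half or more replicates reach 50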;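 note: yeast exposed to compound for 9 h at 30 °C; higher score means more reporter readthrough which indicates perturbed polyadenylation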
# GASC-1 inh = inhibitors of GASC-1 histone demethylase, primary screen, biochemical, fluorescence, DELFIA europium | Lysine-specific demethylase 4C (Homo sapiens), Q9H3R0 | GST-JMJD2C(1-420) H3K9me3 demethylation | inhibition, % at 2.35 µM | 0.069% of 330,000 active;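 active = more than half of a compound's replicate wells show inhibition beyond 50%, single wells judged on their own value; inconclusive = some, but no more than half, of replicates pass 50% inhibition; inactive = no replicate passes 50% inhibition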;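 note: signal counts dimethyl H3K9 product captured on neutravidin plate; 0% = median of DMSO wells and 100% = 0.3 times that DMSO median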
# Efflux pump mplx = inhibitors of Candida efflux pumps in yeast, primary screen, S. cerevisiae, Nile Red, multiplex. S. cerevisiae Candida pump triplex. inhibition, % at 10 µM. 0.44% of 330,000 active;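 active = plate passing quality check with inhibition over a set limit, or well fluorescence over plate mean plus 4 SD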;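 note: Nile Red retained in pooled yeast measured as flow cytometry median fluorescence; 0% = buffer negative control and 100% = Enniatin B positive control; higher means more Nile Red kept so more efflux inhibition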
# HDAC3 inhib = HDAC3 deacetylase inhibitors, primary screen, biochemical, fluorescence, cell-free homogeneous; Histone deacetylase 3 (Homo sapiens), O15379; recombinant HDAC3, fluorogenic peptide/trypsin coupled; inhibition, % at 8.3 µM; 0.15% of 320,000 active; AID 2718, 2010; in the data active = inhibition above about 26%, passing the limit was not always enough; inconclusive = no clear call, values can overlap the other calls
# Target sequence (O15379 whole entry, looked up): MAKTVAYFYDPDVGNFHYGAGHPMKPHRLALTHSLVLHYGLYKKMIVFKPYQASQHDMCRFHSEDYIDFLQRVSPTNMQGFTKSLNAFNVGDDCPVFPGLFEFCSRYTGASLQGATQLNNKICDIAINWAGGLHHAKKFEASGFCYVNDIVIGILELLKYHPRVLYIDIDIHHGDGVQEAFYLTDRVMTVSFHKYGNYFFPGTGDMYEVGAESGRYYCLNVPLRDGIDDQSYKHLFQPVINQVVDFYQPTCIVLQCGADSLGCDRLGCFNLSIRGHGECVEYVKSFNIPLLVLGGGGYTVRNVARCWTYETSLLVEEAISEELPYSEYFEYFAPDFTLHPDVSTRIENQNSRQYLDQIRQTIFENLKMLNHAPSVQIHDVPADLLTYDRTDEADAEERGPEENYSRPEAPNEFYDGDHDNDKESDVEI
# NALP1 yeast inh = NALP1 inflammasome inhibitors in reconstituted yeast, colorimetric, S. cerevisiae, triplicate retest | S. cerevisiae NALP1/ASC/caspase-1 growth, X-gal OD620, 72 h | inhibition, % at 10 µM | 0.61% of 280,000 active; in the data active = inhibition mostly above about 24%, no sharp cut-off; inactive = mostly below about 32%
# NALP3 yeast inh = NALP3 inflammasome inhibitors in reconstituted yeast, primary screen, luminescence, uHTS | AID 2825, 2010 | inhibition, % at 10 µM | Yeast reconstituted NLRP3/ASC/caspase-1, beta-gal luminescence, 24 h | 0.39% of 330,000 active;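 active = inhibition of 50% or more; inactive = inhibition below 50%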;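 note: plate controls were induced DMSO wells for no effect and uninduced yeast grown without galactose for full effect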
# Numbers without * were called inactive; ? = inconclusive; . = no result given.
SMILES,PolyA inhibitor,GASC-1 inh,Efflux pump mplx,HDAC3 inhib,NALP1 yeast inh,NALP3 yeast inh
COc1ccc(OCc2cc(C(=O)N(C)C3CCOCC3)no2)c2ccccc12,4,-22,0,0,14,22
CCOc1ccc(N=C(C)C2=C(O)c3ccccc3C2=O)cc1,11,12,0,13,.,39
O=C(COC(=O)c1ccc(Br)o1)NCCCc1ccccc1,4,-5,0,-1,6,15
CSCc1c(C(=O)NCCc2ccccn2)oc2ccccc12,6,-2,0,1,9,6
CCCOc1ccc(S(=O)(=O)Nc2ccccn2)c2ccccc12,-12,-1,0,6,10,16
Cc1cccc(CN2CCCC(C(=O)N3CCCCC3)C2)c1 (centres undefined),17,-5,0,2,16,20
Cc1nn(C(=O)c2ccccc2)c2c1C(=O)CC(C)(C)C2,13,-1,0,91*,8,12
COc1ccc(S(=O)(=O)NCc2ccccn2)cc1,10,0,.,2,14,10
CC(=O)Nc1sc2c(c1-c1nc3ccccc3s1)CCN(C(C)C)C2,.,.,0,4,48*,-12
CCOC(=O)C1=C(C)NC(=O)NC1c1c(C)nn(-c2ccccc2)c1Cl (centres undefined),3,60*,0,2,17,4
Cc1cccc(OCC(=O)Nc2nccs2)c1C,-1,-13,0,6,38*,-4
CCC(C)c1c(O)nc(SCC(=O)Nc2ccccc2)[nH]c1=O (centres undefined),-18,-29,0,0,11,9
NC(=O)C1CCN(C(=O)c2cnn(-c3ccccc3)c2NC(=O)c2cccc(F)c2)CC1,0,75*,0,-1,17,0
COc1cccc(/C=C/C(=O)c2ccc[nH]2)c1,-15,-11,0,9,42*,-5
CC(=O)Nc1ccc(C(=O)OCC(=O)c2cccc([N+](=O)[O-])c2)cc1,2,3,-1,4,31,0
NC(=O)c1nc(C(=O)N2CCN(c3ccccc3)CC2)c2ccccc2n1,.,-6,1,1,.,9
O=P(O)(CCc1ccccn1)CN1CCCCC1,8,2,0,-7,6,-1
O=S(=O)(Cc1ccccc1)N1CCn2c(nc3ccccc32)C1,36,0,0,2,41*,5
CC(C)CC(=O)/C(=C\c1ccc(Cl)cc1Cl)n1cncn1,-106,-4,.,.,112*,.
CC(OC(=O)/C=C/c1ccco1)C(=O)NC1CCCCC1C (centres undefined),.,3,0,6,.,19
CCCCCCOc1ccc(/C(C)=N/NC2=NCCN2)cc1,2,-11,0,12,88*,29
COc1ccc(CCNCC(=O)Nc2ccc(C)c(S(=O)(=O)N(C)C)c2)cc1OC,-4,3,0,.,36*,11
O=[N+]([O-])c1cc(-c2cnc3ccccc3n2)ccc1Oc1ccc(F)cc1,-3,62*,0,-1,-8,1
CCOc1ccc(S(=O)(=O)N2CCCC(C(=O)NCc3cccnc3)C2)cc1 (centres undefined),4,-17,0,-2,9,20
CCN(C[C@H]1N[C@@](CC)(C(=O)OC)[C@H]2C(=O)N(Cc3ccccc3)C(=O)[C@@H]12)C(=O)Nc1ccc(Cl)cc1,.,.,0,.,.,6
SMILES,PolyA inhibitor,GASC-1 inh,Efflux pump mplx,HDAC3 inhib,NALP1 yeast inh,NALP3 yeast inh
Cc1cc(NC(=O)CN2C(=O)c3ccccc3S2(=O)=O)no1,-1,-9,0,-2,4,20
Cc1ccccc1NC(=O)c1cnn(-c2ccccc2)c1C,2,-1,0,1,28,44
Nc1c2c(nc3sc4c(c13)CCCCC4)CCCCC2,1,-7,0,-1,64*,17
COc1cc(/C=C2\N=C(C)OC2=O)cc(Cl)c1OC(C)=O,26,4,0,3,5,-9
Cc1ccc2nc3c(c(Nc4ccccc4)c2c1)CCC3,5,7,0,6,41*,23
O=C(Cc1ccc(O)cc1)N/N=C/c1cccnc1,.,6,0,7,-2,3
CCCn1nnnc1SCC(=O)c1ccc2c(c1)OCCO2,2,7,0,50*,-23,3
CCC(C(=O)Nc1cnccn1)c1ccccc1 (centres undefined),8,-30,0,1,22*,22
COc1cc2c(cc1OC)CN(C(=S)Nc1c(C)cccc1C)CC2,6,-16,0,-2,23,-2
CC(C)(C)c1cc(-c2nc(N)nc(N)n2)c(O)c(C(C)(C)C)c1,.,-3,0,29*,.,1
CC(C)(C)OC(=O)N[C@@H](C(=O)OC(C)(C)C)c1ccc(Br)cc1,.,4,0,15,.,34
C/C(Cn1cnc([N+](=O)[O-])n1)=N/NC(=O)COc1c(Cl)cc(Cl)cc1Cl,-1,13,0,3,39,12
Cc1csc2nc(O)c(C(=O)NCCCc3ccccc3)c(=O)n12,17,76,0,-11,.,45
Cc1cccc(-n2nnc(C(=O)NCc3ccccc3Cl)c2N)c1,-11,9,1,-10,27*,17
Cc1ccc2nc(-c3ccccc3)cc(C(=O)N3CCN(c4ccccc4O)CC3)c2c1,-14,3,0,19,.,8
CCn1c(CCNC(=O)c2cccs2)nnc1SCC(=O)c1ccc(OC)cc1,13,-4,0,27*,.,9
COc1ccc(C2CC(=O)N3CN(c4ccc(C)c(Cl)c4)CSC3=C2C#N)cc1 (centres undefined),27,7,0,51*,-18,10

# Source: PubChem BioAssay (several laboratories)
